# Laboratory results from publication PMC11062922 (Nature Chemical Biology, 2023).
# Like-named read-outs stand apart in the source and are kept apart here.
# Tests used:
# RPS6KA4 = details: read-out: apparent Kd, n = 1
# TNIK = details: read-out: apparent Kd, n = 1
# [1] = compound concentrations:100 nM and 1000 nM (sheet 'Lestaurtinib' of Supplementary Table 1),run:Lestaurtinib_02624_R1,Plate:MR020
# [2] = compound concentrations:100 nM and 1000 nM (sheet 'Lestaurtinib' of Supplementary Table 1),run:Lestaurtinib_02624_R2,Plate:MR020
# [3] = compound concentrations:100 nM and 1000 nM (sheet 'Lestaurtinib' of Supplementary Table 1),run:Lestaurtinib_02724_R3,Plate:MR021
# [4] = compound concentrations:100 nM and 1000 nM (sheet 'Lestaurtinib' of Supplementary Table 1),run:Lestaurtinib_02741_R1,Plate:MR023
# [5] = compound concentrations:100 nM and 1000 nM (sheet 'Lestaurtinib' of Supplementary Table 1),run:Lestaurtinib_02741_R2,Plate:MR023
# [6] = compound concentrations:100 nM and 1000 nM (sheet 'Lestaurtinib' of Supplementary Table 1),run:Lestaurtinib_02741_R3,Plate:MR023
# [7] = compound concentrations:100 nM and 1000 nM (sheet 'Lestaurtinib' of Supplementary Table 1),run:Lestaurtinib_02752_R1,Plate:MR025
# [8] = compound concentrations:100 nM and 1000 nM (sheet 'Lestaurtinib' of Supplementary Table 1),run:Lestaurtinib_02765_R2,Plate:MR026
# [9] = compound concentrations:100 nM and 1000 nM (sheet 'Lestaurtinib' of Supplementary Table 1),run:Lestaurtinib_02766_R2,Plate:MR027
# [10] = compound concentrations:100 nM and 1000 nM (sheet 'Lestaurtinib' of Supplementary Table 1),run:Lestaurtinib_02766_R3,Plate:MR027
# [11] = compound concentrations:100 nM and 1000 nM (sheet 'Lestaurtinib' of Supplementary Table 1),run:Lestaurtinib_02768_R1,Plate:MR028
# [12] = compound concentrations:100 nM and 1000 nM (sheet 'Lestaurtinib' of Supplementary Table 1),run:Lestaurtinib_02768_R3,Plate:MR028
substance,measurement,setting,value
Lestaurtinib,potency estimated from few doses,"RPS6KA4; compound concentrations:100 nM and 1000 nM (sheet 'Lestaurtinib' of Supplementary Table 1),run:Lestaurtinib_02606_R2,Plate:MR019",1310 nM
same,potency estimated from few doses,"RPS6KA4; compound concentrations:100 nM and 1000 nM (sheet 'Lestaurtinib' of Supplementary Table 1),run:Lestaurtinib_02606_R3,Plate:MR019",1340 nM
same,potency estimated from few doses,RPS6KA4; [1],1570 nM
same,potency estimated from few doses,RPS6KA4; [2],952 nM
same,potency estimated from few doses,"RPS6KA4; compound concentrations:100 nM and 1000 nM (sheet 'Lestaurtinib' of Supplementary Table 1),run:Lestaurtinib_02724_R1,Plate:MR021",1570 nM
same,potency estimated from few doses,"RPS6KA4; compound concentrations:100 nM and 1000 nM (sheet 'Lestaurtinib' of Supplementary Table 1),run:Lestaurtinib_02724_R2,Plate:MR021",1150 nM
same,potency estimated from few doses,RPS6KA4; [3],731 nM
same,potency estimated from few doses,RPS6KA4; [4],865 nM
same,potency estimated from few doses,RPS6KA4; [5],999 nM
same,potency estimated from few doses,RPS6KA4; [6],1130 nM
same,potency estimated from few doses,"RPS6KA4; compound concentrations:100 nM and 1000 nM (sheet 'Lestaurtinib' of Supplementary Table 1),run:Lestaurtinib_02748_R1,Plate:MR024",769 nM
same,potency estimated from few doses,"RPS6KA4; compound concentrations:100 nM and 1000 nM (sheet 'Lestaurtinib' of Supplementary Table 1),run:Lestaurtinib_02748_R3,Plate:MR024",638 nM
same,potency estimated from few doses,RPS6KA4; [7],1210 nM
same,potency estimated from few doses,"RPS6KA4; compound concentrations:100 nM and 1000 nM (sheet 'Lestaurtinib' of Supplementary Table 1),run:Lestaurtinib_02765_R1,Plate:MR026",1510 nM
same,potency estimated from few doses,RPS6KA4; [8],1150 nM
same,potency estimated from few doses,"RPS6KA4; compound concentrations:100 nM and 1000 nM (sheet 'Lestaurtinib' of Supplementary Table 1),run:Lestaurtinib_02766_R1,Plate:MR027",911 nM
same,potency estimated from few doses,RPS6KA4; [9],974 nM
same,potency estimated from few doses,RPS6KA4; [10],783 nM
same,potency estimated from few doses,RPS6KA4; [11],814 nM
same,potency estimated from few doses,"RPS6KA4; compound concentrations:100 nM and 1000 nM (sheet 'Lestaurtinib' of Supplementary Table 1),run:Lestaurtinib_02768_R2,Plate:MR028",841 nM
same,potency estimated from few doses,RPS6KA4; [12],954 nM
same,potency estimated from few doses,"RPS6KA4; compound concentrations:100 nM and 1000 nM (sheet 'Lestaurtinib' of Supplementary Table 1),run:Lestaurtinib_02795_R2,Plate:MR022",1420 nM
same,potency estimated from few doses,"RPS6KA4; compound concentrations:100 nM and 1000 nM (sheet 'Lestaurtinib' of Supplementary Table 1),run:Lestaurtinib_02802_R2,Plate:MR029",865 nM
same,potency estimated from few doses,"RPS6KA4; compound concentrations:100 nM and 1000 nM (sheet 'Lestaurtinib' of Supplementary Table 1),run:Lestaurtinib_02802_R3,Plate:MR029",770 nM
same,potency estimated from few doses,"RPS6KA4; compound concentrations:100 nM and 1000 nM (sheet 'Lestaurtinib' of Supplementary Table 1),run:Lestaurtinib_02896_R1,Plate:MR030",748 nM
same,potency estimated from few doses,"RPS6KA4; compound concentrations:100 nM and 1000 nM (sheet 'Lestaurtinib' of Supplementary Table 1),run:Lestaurtinib_02896_R2,Plate:MR030",1150 nM
same,potency estimated from few doses,"RPS6KA4; compound concentrations:100 nM and 1000 nM (sheet 'Lestaurtinib' of Supplementary Table 1),run:Lestaurtinib_03172_R1,Plate:MR031",1350 nM
same,potency estimated from few doses,"RPS6KA4; compound concentrations:100 nM and 1000 nM (sheet 'Lestaurtinib' of Supplementary Table 1),run:Lestaurtinib_03172_R2,Plate:MR031",771 nM
same,potency estimated from few doses,"RPS6KA4; compound concentrations:100 nM and 1000 nM (sheet 'Lestaurtinib' of Supplementary Table 1),run:Lestaurtinib_03252_R2,Plate:MR032",1300 nM
same,potency estimated from few doses,"RPS6KA4; compound concentrations:100 nM and 1000 nM (sheet 'Lestaurtinib' of Supplementary Table 1),run:Lestaurtinib_03260_R3,Plate:MR033",1400 nM
same,potency estimated from few doses,"TNIK; compound concentrations:100 nM and 1000 nM (sheet 'Lestaurtinib' of Supplementary Table 1),run:Lestaurtinib_02339_R2,Plate:MR001",798 nM
same,potency estimated from few doses,"TNIK; compound concentrations:100 nM and 1000 nM (sheet 'Lestaurtinib' of Supplementary Table 1),run:Lestaurtinib_02364_R2,Plate:MR002",206 nM
same,potency estimated from few doses,"TNIK; compound concentrations:100 nM and 1000 nM (sheet 'Lestaurtinib' of Supplementary Table 1),run:Lestaurtinib_02367_R1,Plate:MR003",1130 nM
same,potency estimated from few doses,"TNIK; compound concentrations:100 nM and 1000 nM (sheet 'Lestaurtinib' of Supplementary Table 1),run:Lestaurtinib_02367_R2,Plate:MR003",460 nM
same,potency estimated from few doses,"TNIK; compound concentrations:100 nM and 1000 nM (sheet 'Lestaurtinib' of Supplementary Table 1),run:Lestaurtinib_02367_R3,Plate:MR003",1930 nM
same,potency estimated from few doses,"TNIK; compound concentrations:100 nM and 1000 nM (sheet 'Lestaurtinib' of Supplementary Table 1),run:Lestaurtinib_02407_R1,Plate:MR005",160 nM
same,potency estimated from few doses,"TNIK; compound concentrations:100 nM and 1000 nM (sheet 'Lestaurtinib' of Supplementary Table 1),run:Lestaurtinib_02407_R2,Plate:MR005",772 nM
same,potency estimated from few doses,"TNIK; compound concentrations:100 nM and 1000 nM (sheet 'Lestaurtinib' of Supplementary Table 1),run:Lestaurtinib_02407_R3,Plate:MR005",136 nM
same,potency estimated from few doses,"TNIK; compound concentrations:100 nM and 1000 nM (sheet 'Lestaurtinib' of Supplementary Table 1),run:Lestaurtinib_02422_R1,Plate:MR006",1750 nM
same,potency estimated from few doses,"TNIK; compound concentrations:100 nM and 1000 nM (sheet 'Lestaurtinib' of Supplementary Table 1),run:Lestaurtinib_02437_R1,Plate:MR007",1310 nM
same,potency estimated from few doses,"TNIK; compound concentrations:100 nM and 1000 nM (sheet 'Lestaurtinib' of Supplementary Table 1),run:Lestaurtinib_02443_R2,Plate:MR009",687 nM
same,potency estimated from few doses,"TNIK; compound concentrations:100 nM and 1000 nM (sheet 'Lestaurtinib' of Supplementary Table 1),run:Lestaurtinib_02473_R1,Plate:MR010",165 nM
same,potency estimated from few doses,"TNIK; compound concentrations:100 nM and 1000 nM (sheet 'Lestaurtinib' of Supplementary Table 1),run:Lestaurtinib_02482_R1,Plate:MR011",994 nM
same,potency estimated from few doses,"TNIK; compound concentrations:100 nM and 1000 nM (sheet 'Lestaurtinib' of Supplementary Table 1),run:Lestaurtinib_02487_R2,Plate:MR012",159 nM
same,potency estimated from few doses,"TNIK; compound concentrations:100 nM and 1000 nM (sheet 'Lestaurtinib' of Supplementary Table 1),run:Lestaurtinib_02487_R3,Plate:MR012",481 nM
same,potency estimated from few doses,"TNIK; compound concentrations:100 nM and 1000 nM (sheet 'Lestaurtinib' of Supplementary Table 1),run:Lestaurtinib_02496_R2,Plate:MR013",764 nM
same,potency estimated from few doses,"TNIK; compound concentrations:100 nM and 1000 nM (sheet 'Lestaurtinib' of Supplementary Table 1),run:Lestaurtinib_02496_R3,Plate:MR013",887 nM
same,potency estimated from few doses,"TNIK; compound concentrations:100 nM and 1000 nM (sheet 'Lestaurtinib' of Supplementary Table 1),run:Lestaurtinib_02566_R1,Plate:MR014",845 nM
same,potency estimated from few doses,"TNIK; compound concentrations:100 nM and 1000 nM (sheet 'Lestaurtinib' of Supplementary Table 1),run:Lestaurtinib_02566_R2,Plate:MR014",581 nM
same,potency estimated from few doses,"TNIK; compound concentrations:100 nM and 1000 nM (sheet 'Lestaurtinib' of Supplementary Table 1),run:Lestaurtinib_02572_R3,Plate:MR015",52 nM
same,potency estimated from few doses,"TNIK; compound concentrations:100 nM and 1000 nM (sheet 'Lestaurtinib' of Supplementary Table 1),run:Lestaurtinib_02577_R2,Plate:MR016",582 nM
same,potency estimated from few doses,"TNIK; compound concentrations:100 nM and 1000 nM (sheet 'Lestaurtinib' of Supplementary Table 1),run:Lestaurtinib_02577_R3,Plate:MR016",885 nM
same,potency estimated from few doses,"TNIK; compound concentrations:100 nM and 1000 nM (sheet 'Lestaurtinib' of Supplementary Table 1),run:Lestaurtinib_02584_R1,Plate:MR017",680 nM
same,potency estimated from few doses,"TNIK; compound concentrations:100 nM and 1000 nM (sheet 'Lestaurtinib' of Supplementary Table 1),run:Lestaurtinib_02584_R2,Plate:MR017",717 nM
same,potency estimated from few doses,"TNIK; compound concentrations:100 nM and 1000 nM (sheet 'Lestaurtinib' of Supplementary Table 1),run:Lestaurtinib_02584_R3,Plate:MR017",641 nM
same,potency estimated from few doses,"TNIK; compound concentrations:100 nM and 1000 nM (sheet 'Lestaurtinib' of Supplementary Table 1),run:Lestaurtinib_02601_R1,Plate:MR018",756 nM
same,potency estimated from few doses,"TNIK; compound concentrations:100 nM and 1000 nM (sheet 'Lestaurtinib' of Supplementary Table 1),run:Lestaurtinib_02601_R2,Plate:MR018",146 nM
same,potency estimated from few doses,TNIK; [1],562 nM
same,potency estimated from few doses,TNIK; [2],154 nM
same,potency estimated from few doses,TNIK; [3],507 nM
same,potency estimated from few doses,TNIK; [4],208 nM
same,potency estimated from few doses,TNIK; [5],627 nM
same,potency estimated from few doses,TNIK; [6],536 nM
same,potency estimated from few doses,TNIK; [7],708 nM
same,potency estimated from few doses,"TNIK; compound concentrations:100 nM and 1000 nM (sheet 'Lestaurtinib' of Supplementary Table 1),run:Lestaurtinib_02752_R2,Plate:MR025",671 nM
same,potency estimated from few doses,TNIK; [8],797 nM
same,potency estimated from few doses,"TNIK; compound concentrations:100 nM and 1000 nM (sheet 'Lestaurtinib' of Supplementary Table 1),run:Lestaurtinib_02765_R3,Plate:MR026",836 nM
same,potency estimated from few doses,TNIK; [9],806 nM
same,potency estimated from few doses,TNIK; [10],130 nM
same,potency estimated from few doses,TNIK; [11],142 nM
same,potency estimated from few doses,TNIK; [12],785 nM
same,potency estimated from few doses,"TNIK; compound concentrations:100 nM and 1000 nM (sheet 'Lestaurtinib' of Supplementary Table 1),run:Lestaurtinib_02795_R1,Plate:MR022",573 nM
